From the supplement of paper PMC10849652
Of roughly 8,800 targets only a part is listed; those with a hit were picked by preference. About 0.5% of all pairs of compound and target were hits.

How the values were obtained:
Assay in all cases: log2 fold change, soluble protein after heating vs DMSO (PISA); higher = thermal stabilisation; K562 lysate, 10 uM; active = over 0.2 and 3.5 SD of the protein, either way, in both replicates (recomputed)
ibrutinib = compound: C=CC(=O)N1CCC[C@@H](n2nc(-c3ccc(Oc4ccccc4)cc3)c3c(N)ncnc32)C1 [ibrutinib]
How it was run: (§1)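 Thermal stability, expressed as log-two fold change relative to solvent controls, is given from duplicates. Crude K562 extract in PBS pH 7.4 with 1 mM MgCl2, at 1 mg/mL protein, was treated with 10 μM compound for 30 min and heated in aliquots for 3 min across 48°C-58°C. After pooling, adjustment to 0.5% NP-40 at 4°C and centrifugation at 21,000xg for 90 min, supernatant protein was measured by TMTpro 16plex LC-MS/MS with channel sums equalised.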

[1] = compound: CC(=O)c1cnc2ccc(-c3cc(Cl)c(O)c(Cl)c3)nc2c1N[C@H]1CC[C@H](CN(C)C)CC1
How it was run: as §1

ralimetinib = compound: CC(C)(C)Cn1c(N)nc2ccc(-c3[nH]c(C(C)(C)C)nc3-c3ccc(F)cc3)nc21 [ralimetinib]
How it was run: as §1

[2] = compound: CC(C)(O)CC(=O)NCCn1ccc2ncnc(Nc3ccc(Oc4cccc(C(F)(F)F)c4)c(Cl)c3)c21
How it was run: as §1

[3] = compound: CC(C)C1=C2N=C(C=C(N2N=C1)NCC3=CC=CC=C3)NCCCCCCN
How it was run: as §1

[4] = compound: CC1=C(C2=C(C=C1)C(=O)C3=CC=CC=C3N2CCCN)C
How it was run: as §1

[5] = compound: CC1=C(C=C(C=C1)NC(=O)C2=CC(=CC=C2)N(C)C)NC(=O)C3=CC=C(C=C3)O
How it was run: as §1

[6] = compound: CC1=CC=C(C=C1)SC2=C3C=C(SC3=CN=C2)C(=O)N
How it was run: as §1

vemurafenib = compound: CCCS(=O)(=O)Nc1ccc(F)c(C(=O)c2c[nH]c3ncc(-c4ccc(Cl)cc4)cc23)c1F [vemurafenib]
How it was run: as §1

[7] = compound: CCCS(=O)(=O)Nc1ccc(F)c(C(=O)c2c[nH]c3ncc(Cl)cc23)c1F
How it was run: as §1

barasertib = compound: CCN(CCCOc1ccc2c(Nc3cc(CC(=O)Nc4cccc(F)c4)[nH]n3)ncnc2c1)CCOP(=O)(O)O [barasertib]
How it was run: as §1

[8] = compound: CC[C@@H]1C(=O)N(C)c2cnc(Nc3ccc(C(=O)NC4CCN(C)CC4)cc3OC)nc2N1C1CCCC1
How it was run: as §1

volasertib = compound: CC[C@@H]1C(=O)N(C)c2cnc(Nc3ccc(C(=O)N[C@H]4CC[C@H](N5CCN(CC6CC6)CC5)CC4)cc3OC)nc2N1C(C)C [volasertib]
How it was run: as §1

[9] = compound: CCn1c(C(=O)N(C2CC2)C2CC2)cc2c3c(ncn3C)c(Nc3cc(C)n(C)n3)nc21
How it was run: as §1

[10] = compound: CCn1cc(-c2ccnc3[nH]c(-c4cccc(CN(C)C)c4)cc23)c(-c2ccc(NC(=O)N(C)C)cc2)n1
How it was run: as §1

[11] = compound: CN1CCC(CNc2ccc3ncc(-c4cccc(OC(F)(F)F)c4)n3n2)CC1
How it was run: as §1

saracatinib = compound: CN1CCN(CCOc2cc(OC3CCOCC3)c3c(Nc4c(Cl)ccc5c4OCO5)ncnc3c2)CC1 [saracatinib]
How it was run: as §1

[12] = compound: CC1=C(C=C(C=C1)NC(=O)C2=CC(=CC=C2)C(C)(C)C#N)NC3=CC4=C(C=C3)N=CN(C4=O)C
How it was run: as §1

sotrastaurin = compound: CN1CCN(c2nc(C3=C(c4c[nH]c5ccccc45)C(=O)NC3=O)c3ccccc3n2)CC1 [sotrastaurin]
How it was run: as §1

[13] = compound: CC1=C(C(CC(=O)N1)C2=CC=C(C=C2)C(F)(F)F)C(=O)NC3=C(C=C4C(=C3)C=NN4)F
How it was run: as §1

Measured: log2 fold change

ADD1 isoform 4 (UniProt P35611)
Chain of UniProt P35611 (P35611 whole entry, looked up): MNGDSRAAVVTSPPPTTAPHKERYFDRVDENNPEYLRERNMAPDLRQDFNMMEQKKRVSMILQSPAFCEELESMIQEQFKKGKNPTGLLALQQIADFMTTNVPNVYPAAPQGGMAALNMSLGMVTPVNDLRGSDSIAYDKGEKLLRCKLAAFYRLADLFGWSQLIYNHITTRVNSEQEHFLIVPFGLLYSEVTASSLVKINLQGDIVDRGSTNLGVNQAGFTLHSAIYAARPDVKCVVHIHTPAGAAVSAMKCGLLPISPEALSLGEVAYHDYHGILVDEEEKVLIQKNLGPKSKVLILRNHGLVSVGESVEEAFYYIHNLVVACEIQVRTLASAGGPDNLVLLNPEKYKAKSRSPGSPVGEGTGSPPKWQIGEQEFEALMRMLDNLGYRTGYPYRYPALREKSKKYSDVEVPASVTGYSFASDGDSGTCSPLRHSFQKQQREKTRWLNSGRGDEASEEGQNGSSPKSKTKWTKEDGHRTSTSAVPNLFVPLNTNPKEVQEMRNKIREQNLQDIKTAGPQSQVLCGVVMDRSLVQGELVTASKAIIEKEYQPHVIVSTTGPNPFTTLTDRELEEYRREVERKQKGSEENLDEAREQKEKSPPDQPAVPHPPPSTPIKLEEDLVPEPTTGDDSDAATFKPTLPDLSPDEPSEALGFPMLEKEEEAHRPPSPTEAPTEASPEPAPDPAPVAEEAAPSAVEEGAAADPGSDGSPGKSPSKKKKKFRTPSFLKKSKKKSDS
inactive: ibrutinib 0.214 | [1] 0.003 | ralimetinib -0.104 | [2] -0.356 | [3] 0.056 | [4] 0.004 | [5] 0.017 | [6] -0.341 | vemurafenib 0.061 | [7] -0.003 | barasertib -0.089 | [8] 0.164 | volasertib 0.061 | [9] -0.345 | [10] -0.61 | [11] 0.397 | saracatinib 0.083

AMDHD2 (UniProt Q9Y303)
Chain of UniProt Q9Y303 (Q9Y303 whole entry, looked up): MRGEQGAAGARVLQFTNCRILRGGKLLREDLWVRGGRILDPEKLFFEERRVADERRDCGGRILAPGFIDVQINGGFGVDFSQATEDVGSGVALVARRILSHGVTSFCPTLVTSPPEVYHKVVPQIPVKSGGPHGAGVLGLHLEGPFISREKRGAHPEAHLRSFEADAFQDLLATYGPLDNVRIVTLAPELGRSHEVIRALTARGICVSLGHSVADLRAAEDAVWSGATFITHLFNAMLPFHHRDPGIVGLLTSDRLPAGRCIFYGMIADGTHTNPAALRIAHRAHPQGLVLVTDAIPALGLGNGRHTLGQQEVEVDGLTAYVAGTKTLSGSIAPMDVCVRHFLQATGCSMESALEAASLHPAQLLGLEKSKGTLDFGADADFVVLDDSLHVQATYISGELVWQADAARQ
inactive: [12] 0.014 | vemurafenib -0.128 | [10] -0.116 | [11] 0.052 | sotrastaurin 0.047

ALG13 isoform 2 (UniProt Q9NP73)
Chain of UniProt Q9NP73 (Q9NP73 whole entry, looked up): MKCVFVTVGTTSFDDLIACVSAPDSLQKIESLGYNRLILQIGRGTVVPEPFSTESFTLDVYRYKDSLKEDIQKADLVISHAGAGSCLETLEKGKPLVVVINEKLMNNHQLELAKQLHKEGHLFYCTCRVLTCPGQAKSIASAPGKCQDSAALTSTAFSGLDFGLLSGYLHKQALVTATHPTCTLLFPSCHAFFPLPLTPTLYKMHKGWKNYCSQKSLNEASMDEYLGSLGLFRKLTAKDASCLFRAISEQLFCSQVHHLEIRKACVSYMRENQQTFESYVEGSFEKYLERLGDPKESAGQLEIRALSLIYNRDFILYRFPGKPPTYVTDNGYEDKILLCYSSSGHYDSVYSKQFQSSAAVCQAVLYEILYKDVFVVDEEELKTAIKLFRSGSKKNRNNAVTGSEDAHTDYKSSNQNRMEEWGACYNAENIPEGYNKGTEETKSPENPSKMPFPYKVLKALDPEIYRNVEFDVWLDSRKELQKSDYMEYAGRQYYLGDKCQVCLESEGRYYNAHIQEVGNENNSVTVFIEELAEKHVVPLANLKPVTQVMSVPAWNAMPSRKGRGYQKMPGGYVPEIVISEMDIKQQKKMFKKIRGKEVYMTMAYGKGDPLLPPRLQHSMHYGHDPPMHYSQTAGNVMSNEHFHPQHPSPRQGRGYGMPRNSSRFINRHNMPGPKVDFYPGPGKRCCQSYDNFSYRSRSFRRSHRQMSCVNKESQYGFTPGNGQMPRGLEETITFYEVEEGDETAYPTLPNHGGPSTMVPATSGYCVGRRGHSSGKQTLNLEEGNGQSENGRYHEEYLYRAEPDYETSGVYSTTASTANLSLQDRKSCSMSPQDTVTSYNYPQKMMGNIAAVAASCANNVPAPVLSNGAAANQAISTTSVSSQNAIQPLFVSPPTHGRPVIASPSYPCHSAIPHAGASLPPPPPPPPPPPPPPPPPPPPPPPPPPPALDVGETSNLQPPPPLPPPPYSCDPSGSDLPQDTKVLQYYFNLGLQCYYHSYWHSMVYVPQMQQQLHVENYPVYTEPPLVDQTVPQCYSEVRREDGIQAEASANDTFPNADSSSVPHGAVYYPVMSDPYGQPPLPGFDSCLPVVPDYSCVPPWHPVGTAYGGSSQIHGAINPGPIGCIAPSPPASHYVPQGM
inactive: [13] 0.03 | [10] 0.016 | [11] -0.098
